Screening data (PubChem BioAssay)
ELG1 genotoxic: genotoxicity induction in ELG1-luciferase HEK293T cells; HEK293T ELG1-luciferase reporter, luminescence, 16 h; Potency, µM (highest dose often 46 µM), without a hit: at the highest dose activity change, positive = activation, hits mostly activators; hit rate 1.3% among 330,000; AID 504466; also: % of control where 0% means no effect; nearly all actives have a fitted effect of over 60% in size
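Step 1: seed 2,000 HEK293T ELG1-luciferase cells per well. Step 2: add compound or DMSO, incubate 16 hr at 37 °C. Step 3: ONE-Glo, 30 min at room temperature, read luminescence.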
SMN2 splice enh: enhancers of SMN2 splice variant expression. hit rate 2.8% among 210,000. HEK293 SMN2-luciferase splicing reporter, luminescence, 30-36 h. AID 1458. Potency, µM (top dose mostly 46.1 µM), inactives show at the highest dose activity change, positive = activation, most hits filed as activators; also: % of control where 0% means no effect; nearly all actives have a fitted effect of over 55% in size
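HEK293 cells carry an SMN2 minigene-luciferase reporter in which exon 7 inclusion puts luciferase in frame. Cells were seeded at 2000 cells/well, attached for 10-12 hours, then exposed to compounds for 30-36 hours at 37C before ONE-Glo luminescence.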
FLuc modulator: inhibits or activates purified firefly luciferase, miR-21 counter-screen; purified FLuc, Km substrates, luminescence inhibition; Potency, µM (series often up to 57.5 µM), for inactives: at the top dose activity change, negative = inhibition, most hits filed as inhibitors; hit rate 6.9% among 360,000; AID 588342;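 also: plate controls were vehicle for no effect and reference inhibitor for full effect; nearly all actives have a fitted effect of over 55% in size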
Target sequence (P08659 whole entry, looked up): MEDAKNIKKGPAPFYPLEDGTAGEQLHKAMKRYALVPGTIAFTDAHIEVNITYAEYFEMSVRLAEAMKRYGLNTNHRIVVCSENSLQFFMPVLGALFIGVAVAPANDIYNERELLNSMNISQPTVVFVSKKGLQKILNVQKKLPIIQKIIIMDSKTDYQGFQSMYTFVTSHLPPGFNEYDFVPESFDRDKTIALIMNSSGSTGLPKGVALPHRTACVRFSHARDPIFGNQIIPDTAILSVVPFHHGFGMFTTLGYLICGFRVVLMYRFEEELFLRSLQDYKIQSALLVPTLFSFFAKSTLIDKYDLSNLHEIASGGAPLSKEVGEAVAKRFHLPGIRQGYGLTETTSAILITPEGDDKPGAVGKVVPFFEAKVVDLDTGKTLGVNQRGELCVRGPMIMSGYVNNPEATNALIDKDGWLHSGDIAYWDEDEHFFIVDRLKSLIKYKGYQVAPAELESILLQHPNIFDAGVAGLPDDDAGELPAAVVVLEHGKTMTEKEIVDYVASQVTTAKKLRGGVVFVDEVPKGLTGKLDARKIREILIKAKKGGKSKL
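Purified P. pyralis luciferase, 10 nM final, with Km-level 10 uM D-luciferin and 10 uM ATP in 50 mM Tris acetate pH 7.5, 10 mM Mg acetate, 0.01% Tween-20, 0.05% BSA; 6-point qHTS titration about 60 µM downward; luminescence read.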
NPC1 promoter act: activators of NPC1 promoter. Potency, µM (doses to about 9.22 µM), without a hit: at the highest dose activation, most hits filed as activators. hit rate 2.4% among 320,000. Huh7 NPC1 promoter luciferase reporter, 24 h; also: % of control where 0% means no effect; nearly all actives have a fitted effect of over 60% in size
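Luminescence from an NPC1 promoter-driven luciferase reporter in stably transfected Huh7 cells was measured after 24 h compound treatment at 37 °C, followed by 10 min ambient incubation with luciferase detection reagent.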
Rab9 prom act: Rab9 promoter activation; Potency, µM (titrated, usually from 9.22 µM), without a hit: top-dose activation, negative = inhibition, hits mostly activators; Huh7 Rab9 promoter-luciferase reporter, luminescence, 24 h; hit rate 2.8% among 320,000; AID 485297; also: % of control where 0% means no effect; nearly all actives have a fitted effect of over 60% in size
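Cell-based reporter: Huh7 stable for Rab9 promoter-driven luciferase, plated in reduced-serum medium with 10% FBS at 1500 cells/well, compound-treated 24 h at 37 °C, luminescence read after 10 min reagent.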
ELG1 DNA repair: ELG1-dependent DNA repair inhibition; AID 504467; HEK293T ELG1-luciferase reporter, luminescence, 16 h; DNA damage induced by 5-fluorouridine; hit rate 2.3% among 330,000; Potency, µM (doses to about 46.1 µM), without a hit: at the top dose activity change, negative = inhibition, hits mostly inhibitors; also: % is scaled to controls: 0 for no effect and ±100 for the full control effect; nearly all actives have a fitted effect of over 55% in size
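Quantitative HTS, concentration-response format. 2,000 cells/well co-treated with 5-fluorouridine and compound, 16 hr in 5% CO2 at 37 °C; ONE-Glo luminescence read after 30 min.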
* hit, by the source's call; ? = inconclusive; · = no result shown; [ ] = remark or other dose. In the library only some 9.2% were active in any assay of this set; here they are far more common. Calls follow the shape of the dose curve; as a rule, active = well fitted curve in the direction sought with a large enough effect; inconclusive = small, poorly fitted or top-dose-only effect, or another doubt; inactive = no such curve, though single readings can be large; an effect the other way counts as inactive or inconclusive. Potency is read from the fitted curve at half-maximal effect.

SMILES	ELG1 genotoxic	SMN2 splice enh	FLuc modulator	NPC1 promoter act	Rab9 prom act	ELG1 DNA repair
CCOc1ccccc1NC(=O)c1ccc2c(=O)n3c(nc2c1)CCCCC3	-5.7%	·	?	10.7%	3.7%	-5.3%
CCOC(=O)c1cnc(-n2nc(C)cc2C)nc1Nc1ccc(N(C)C)cc1	-11.7%	-38.4%	-4.5%	0.0%	-18.0%	14.6µM*
O=C(Nc1ccc(NC(=O)c2ccc3c(c2)OCCO3)cc1)c1ccccc1	?	·	2.3%	-3.3%	-6.7%	21.6%
Cc1ccc(S(=O)(=O)N2CCN(C(=O)c3ccccc3OCc3c(C)noc3C)CC2)cc1	4.9%	·	11.1%	-2.7%	2.3%	-12.1%
COc1cccc(C2=CC(c3cccc(OC)c3OC)n3nnnc3N2)c1 (configuration not stated)	?	?	23.9µM*	-10.8%	12.3%	-2.3%
Cc1cc(C)nc(S/C=C/C(=O)c2ccc(F)cc2)n1	15.6%	·	1.9µM*	-6.1%	-18.9%	?
Cc1cc(C(=O)COC(=O)c2ccc[nH]c2=O)c(C)n1-c1ccc(F)cc1	?	5.01µM*	3.38µM*	0.562µM*	0.355µM*	?
Cc1ccc(S(=O)(=O)c2cn(Cc3cccc(F)c3)c3cc(N4CCCC4)c(F)cc3c2=O)cc1	·	·	-2.5%	·	·	·
COc1cc(C(=O)NC(=S)Nc2ccc3c(c2)OCO3)cc(OC)c1OC	-1.6%	·	?	1.1%	-9.8%	?
COc1cc(C2NC(=O)NC(C)=C2C(C)=O)ccc1O (configuration not stated)	-0.2%	·	-2.9%	-1.2%	0.0%	0.7%
C=Cn1c(C(=O)O)ccc1-c1ccc(CC)cc1	6.7%	·	21.3µM*	6.7%	0.0%	?
CC1=C(C(=O)Nc2cccc(C(=O)NC3CCCCC3C)c2)SCCO1 (configuration not stated)	-9.9%	·	-12.8%	-4.8%	-2.8%	?
O=C(O)CCSCc1ccc(I)cc1	·	6.3%[9.22 µM]	·	·	·	·
Cc1cnc(C(=O)OCc2ccc(Br)cc2)cn1	1.2%	·	-3.5%	1.0%	0.6%	?
O=C(CSc1nc2ccc(Nc3nc(N4CCOCC4)nc(N4CCOCC4)n3)cc2s1)Nc1ccccc1F	-1.3%	·	0.3%	-6.9%	-15.3%	2.59µM*
O=C(CNC(=O)C1CCCCC1)OCC(=O)c1ccc(Br)cc1	4.1%	·	1.69µM*	1.3%	0.1%	6.7%
COc1cc(/C=C2/SC(=O)N(Cc3ccccc3)C2=O)ccc1OCc1ccncc1	-8.2%	-17.1%	2.9%	3.0%	7.4%	10.3µM*
O=C(Nc1cccc(Cl)c1)c1ccc2ncsc2c1	?	·	19µM*	3.98µM*	3.55µM*	?
COc1ccccc1N(Cc1ccccc1)S(=O)(=O)c1cccc(C(=O)Nc2cc(C)ccn2)c1	?	·	0.675µM*	?	?	?
CC1CCN(C(=O)CSc2nnc(CNC(=O)c3c(F)cccc3F)o2)CC1	-1.1%	·	3.7%	1.7%	9.1%	1.4%
Cc1ccc(Oc2nc3c(c(=O)n(Cc4ccccc4F)c(=O)n3C)n2C)cc1	-11.5%	-45.1%	-1.5%	-2.1%	-4.4%	18.4µM*
O=C(Nc1ccn(Cc2ccccc2)n1)c1ccc(F)cc1	?	4.0%	6.75µM*	2µM*	2.82µM*	?
Cc1ccc(S(=O)(=O)N(C)CC(=O)NNC(=O)Cc2ccccc2F)cc1	1.5%	·	·	·	·	3.2%
Cc1cc(=O)n2[nH]c(-c3ccc(F)cc3)nc2n1	?	11.2%	12µM*	18.9%	3.5%	?
O=C(Nc1ccc(Cl)cc1)c1ccc2ncsc2c1	?	·	12µM*	2.82µM*	3.55µM*	?
SMILES	ELG1 genotoxic	SMN2 splice enh	FLuc modulator	NPC1 promoter act	Rab9 prom act	ELG1 DNA repair
Cc1ccccc1OCc1nc(-c2ccc(NC(=O)c3cccs3)cc2)no1	?	?	12µM*	?	?	?
C=CCc1ccc(OCC(O)CO)c(OC)c1 (configuration not stated)	7.5%	-22.9%	-10.9%	13.4%	4.6%	?
C/C(C/C(C)=C1/SC(=S)NC1=O)=C1\SC(=S)NC1=O	0.3%	0.9%	26.9µM*	-4.3%	-0.2%	13.6%
S=C(NCCCN1CCOCC1)Nc1ccc(-c2nc3ccccc3[nH]2)cc1	-1.1%	-14.4%	?	21.2%	27.3%	?
Cc1ccc(OCc2ccc(C(=O)O)o2)cc1C	?	·	10.7µM*	?	?	?
N/C(=N\OC(=O)c1cccs1)c1ccc(Cl)cc1	?	·	4.78µM*	26.6%	?	?
COc1cc(OC)cc(C(=O)NNc2nc3cc4c(cc3s2)OCO4)c1	1.2%	-19.8%	-14.0%	-1.2%	0.6%	12.0%
CCc1ccc(OC(=O)Nc2ccccc2)cc1	9.3%	·	9.53µM*	-2.4%	?	22.7%
Brc1ccc(OCc2cn3ccccc3n2)cc1	?	10µM*	2.69µM*	1.58µM*	0.631µM*	?
COc1ccccc1N1CCN(C(=O)c2cc(-c3ccccc3O)on2)CC1	22.4%	-7.6%	-9.6%	12.1%	2.8%	28.3%
CCOc1ccc(C2(C)NC(=O)N(CCN(C)C)C2=O)cc1 (configuration not stated)	0.6%	·	1.7%	1.2%	-4.0%	?
O=C(CCSc1ccc(Cl)cc1)c1ccco1	-8.6%	·	21.3µM*	-2.3%	-2.1%[1.84 µM]	-9.2%
O=C(NN1CCOCC1)c1cc(-c2ccc(Br)cc2)nc2ccccc12	0.3%	4.9%	?	-2.5%	-4.3%	-7.4%
CC(=O)c1cccc(N(C(=O)c2ccco2)C(C(=O)NC2CCCCC2)c2ccc(C)o2)c1 (configuration not stated)	-3.1%	·	-1.8%	-6.5%	1.7%	-1.4%
COc1cccc2[nH]c(-c3ccccn3)nc12	·	3.98µM*	·	·	·	·
COC(=O)COc1cccc(NC(=O)c2ccc(Cl)cc2)c1	-5.2%	0.1%	26.9µM*	-2.1%	-8.5%	-2.5%
O=C(NNC(=O)c1ccccc1O)c1ccc(Cl)c(S(=O)(=O)N2CCCCC2)c1	0.9%	·	?	0.5%	-4.7%	-3.1%
C/C(=N\Nc1ccccc1[N+](=O)[O-])c1ccccc1O	20.6µM*	·	5.36µM*	8.4%	-0.5%	?
COc1cccc(-c2nn(-c3ccccc3)cc2C(=O)NCC(=O)O)c1	-3.7%	4.0%	9.53µM*	1.4%	-2.2%	-1.7%
COc1ccc(NC(=O)O/N=C2/CCCc3ccc(OC)cc32)cc1	1.5%	·	?	-3.6%	-27.7%	-8.1%
